In the library only some 2.8% were active in any assay of this set; here they are far more common.
a7 integrin act = activators of alpha7 integrin expression for muscular dystrophy | alpha7betagal myoblasts, beta-gal FDG fluorescence, 48 h | Potency, µM (highest dose often 38.3 µM), inactives show at the highest dose activation, most hits filed as activators | hit rate 0.064% among 350,000;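 note: potency is the fitted concentration of half-maximal effect; 100% = response of the positive control SU9516; nearly all actives have a fitted effect of over 60% in size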
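alpha7betagal+/- myoblasts (passage 13, 250/well) treated 48 h at 37C with compounds at 1:260 dilution of DMSO stock. Lysed, then beta-galactosidase activity read as FDG fluorescence (ex 480/em 540) after 30 min, with pre-read for autofluorescence.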
PTHR1 ag = agonists of human PTHR1 parathyroid hormone receptor; Q03431; hit rate 0.075% among 410,000; Potency, µM (doses to about 115 µM), for the others: top-dose activation, hits mostly activators; HEK293 GP2 PTHR1 cells, GloSensor cAMP luminescence, 1 h; note: potency is the fitted concentration of half-maximal effect; nearly all actives have a fitted effect of over 55% in size
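HEK-293-derived GP2 cells expressing PTHR1 and a GloSensor cAMP reporter, 3,000/well, plated overnight, given luciferin plus IBMX (each 0.5 mM as added) for 1 h at 37 °C, then compound for 1 h at 37 °C. Luminescence was read after 15 min at room temperature.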
CBFb-RUNX1 inh = inhibitors of human CBF-beta and RUNX1 interaction. 230,000 tested, under 10 active. Potency, µM (doses to about 59.8 µM), for the others: top-dose activity, negative = inhibition, actives largely listed as inhibitors. AID 1477. AlphaScreen CBFb-His/RUNX1-biotin binding, biochemical. Q01196+Q13951; note: % of control where 0% means no effect
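AlphaScreen proximity signal reports loss of binding between His-tagged CBF-beta and biotin-labelled RUNX1, each at 30 nM. Proteins are pre-associated for 20 minutes, compounds added for 15 minutes, then beads for 90 minutes, all at ambient temperature.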
DRD3 antagonist = blocks the human D3 dopamine receptor | P35462 | D3R cells, DiscoveRx beta-arrestin luminescence, antagonist mode; hits give low values | max response, negative = inhibition, % | hit rate 2.5% among 360,000; in the data active = max response below about -50%; inconclusive = no clear call, values can overlap the other calls; note: % is set by controls: 0 for no effect and ±100 for the full control effect
Target sequence (P35462 whole entry, looked up): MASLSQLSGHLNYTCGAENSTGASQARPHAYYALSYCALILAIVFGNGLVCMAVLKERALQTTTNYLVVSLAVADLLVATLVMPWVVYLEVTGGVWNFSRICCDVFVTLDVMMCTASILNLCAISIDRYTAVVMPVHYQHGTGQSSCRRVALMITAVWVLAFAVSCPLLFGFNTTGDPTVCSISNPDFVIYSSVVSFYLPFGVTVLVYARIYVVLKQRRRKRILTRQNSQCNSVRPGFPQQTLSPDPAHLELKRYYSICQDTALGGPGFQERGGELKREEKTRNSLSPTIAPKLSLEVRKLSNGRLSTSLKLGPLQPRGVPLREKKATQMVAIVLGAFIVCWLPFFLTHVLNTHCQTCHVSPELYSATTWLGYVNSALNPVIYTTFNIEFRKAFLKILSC
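Cells expressing the human receptor were seeded at 1500 cells/well, incubated overnight at 37 degrees C in 5% CO2, then exposed to library compounds with dopamine controls for 90 minutes at 37 degrees C before luminescent detection.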
MBNL1 CUG block = MBNL1-poly(CUG) RNA binding inhibition; AID 2675; TR-FRET MBNL1-His/biotin-(CUG)12 binding, 665/545 ratio; Potency, µM (highest dose often 57.5 µM), inactives show top-dose activity change, negative = inhibition, actives largely listed as inhibitors; Q9NR56; hit rate 0.036% among 280,000; active = well fitted inhibition curve with a large enough effect in the signal ratio, with a control signal flat, not every such curve was filed as active; inconclusive = small, poorly fitted or top-dose-only effect, or effect the other way, or a change in a side signal; inactive = no such curve, though single readings can be large or run the other way; the % refers to the signal ratio; note: potency is the fitted concentration of half-maximal effect; % is set by controls: 0 for no effect and ±100 for the full control effect
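TR-FRET readout: Ex 340 nm, 665/545 nm emission ratio, normalized to buffer-only (basal) and MBNL1-(CUG)12 controls. Complex of MBNL1-His with Biotin-(CUG)12, compounds 92 nM–58 uM, incubated 60 min at room temperature.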
D3 ag = agonists of human D3 dopamine receptor | max activation, % | P35462 | hit rate 0.58% among 410,000 | AID 652048 | D3R DiscoveRx beta-arrestin cells, luminescence, 90 min; in the data active = max activation above about 30%; note: 0% is about no effect
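Cells at 1500/well, incubated overnight, then treated with pinned compounds (dopamine as control) for 90 min at 37 degrees C. DiscoveRx reagent added for 30 - 60 minutes at room temperature; luminescence read.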
An asterisk follows results filed as active; ! = not active in a repeat; [ ] = remark or other dose. Unless noted, calls come from the whole dose curve; as a rule, active = well fitted curve in the direction sought with a large enough effect; inconclusive = small, poorly fitted or top-dose-only effect, or another doubt; inactive = no such curve, though single readings can be large; an effect the other way counts as inactive or inconclusive.

CCN(CC)CCNc1oc(-c2ccccc2)nc1S(=O)(=O)c1ccccc1 was read as a7 integrin act inconclusive, PTHR1 ag inactive, DRD3 antagonist -76.3* and D3 ag -8.8.
`C=CCn1c(SCc2c(C)noc2C)nc2cc(C(=O)O)ccc2c1=O` gave a7 integrin act -21.7%, PTHR1 ag -17.2%, CBFb-RUNX1 inh 3.3%, DRD3 antagonist 8.5, MBNL1 CUG block -2.2% and D3 ag 35.6*.
`CC[C@H]1NC(=O)[C@@H](NC(=O)c2ncccc2O)[C@@H](C)OC(=O)[C@H](c2ccccc2)NC(=O)[C@@H]2CC(=O)CCN2C(=O)[C@H](Cc2ccccc2)N(C)C(=O)[C@@H]2CCCN2C1=O` gave D3 ag 10.1.
`CC1CCN(S(=O)(=O)c2ccc([N+](=O)[O-])cc2)CC1` gave a7 integrin act -12.6%, PTHR1 ag -13.8%, DRD3 antagonist -2.5, MBNL1 CUG block inconclusive and D3 ag 0.0.
Screening O=[N+]([O-])c1cnc(Nc2ccccc2)nc1Nc1ccccc1 returned a7 integrin act 3.3%, PTHR1 ag -21.4%, DRD3 antagonist -83.1*, MBNL1 CUG block -8.5% and D3 ag 3.7.
For CCN(C(=O)CSc1nnc2ccccn12)c1c(N)n(Cc2ccccc2)c(=O)[nH]c1=O the results were a7 integrin act 13.2%, PTHR1 ag -17.2%, CBFb-RUNX1 inh -1.8%, DRD3 antagonist 9.8, MBNL1 CUG block -19.7% and D3 ag 30.5*.
CN(CC(=O)Nc1ccc(F)cc1)CC(=O)N(C)C1(C#N)CCCCC1 was read as a7 integrin act 9.3%, PTHR1 ag 22.7%, DRD3 antagonist -17.6 and D3 ag 4.9.
For O=Cc1cn(CCOc2ccccc2F)c2ccccc12 the results were a7 integrin act -22.6%, PTHR1 ag -34.3%, DRD3 antagonist -8.6, MBNL1 CUG block 7.7% and D3 ag 5.7.
CN1CCc2c(sc3c2C(=O)NC(c2cn(Cc4ccccc4)c4ccccc24)N3)C1 (stereo not drawn) was read as a7 integrin act 0.0%, PTHR1 ag -6.0%, CBFb-RUNX1 inh -24.1%, DRD3 antagonist -75.2*, MBNL1 CUG block inconclusive and D3 ag -11.3.
For COc1cccc(OC)c1C(=O)Nc1ccc(-c2nc3ncccc3o2)cc1 the results were PTHR1 ag -24.0% and D3 ag 4.0.
Screening CCN(CC)c1ccc2nc3ccccc3[n+](CC)c2c1 returned a7 integrin act -47.1%, PTHR1 ag -31.2%, DRD3 antagonist -64.8*, MBNL1 CUG block inconclusive and D3 ag -24.1.
`COc1cc(C(=O)NCC(c2ccco2)N2CCCC2)ccc1OCc1ccc(Cl)cc1Cl` (stereo not drawn) gave a7 integrin act -88.2%, PTHR1 ag -42.5%, DRD3 antagonist inconclusive and D3 ag -1.5.
Screening C=C1C(=O)[C@]23C[C@H]1CCC2[C@@]1(C)C(C[C@@H]3O)[C@](C)(C(=O)OC)CC[C@@H]1OC(C)=O (stereo partly drawn) returned PTHR1 ag -95.6%, DRD3 antagonist -132.5* and D3 ag -26.9.
For COc1ccc(CNC(=O)C(c2ccc(C)o2)N(Cc2cccs2)C(=O)Cc2cccs2)cc1 (stereo not drawn) the results were a7 integrin act 1.9%, PTHR1 ag inactive, CBFb-RUNX1 inh -0.1%, DRD3 antagonist -56.7*, MBNL1 CUG block -3.8% and D3 ag 2.8.
`CCCCn1nnnc1C(c1ccccc1)N1CCN(C)CC1` (stereo not drawn) gave PTHR1 ag -16.4%, DRD3 antagonist 22.1 and D3 ag 0.4.
Screening CCN(CC)S(=O)(=O)c1cccc(C(=O)Oc2cccc(NC(=O)c3cccs3)c2)c1 returned a7 integrin act 6.8%, PTHR1 ag inactive, CBFb-RUNX1 inh 4.9%, DRD3 antagonist 12.5, MBNL1 CUG block 1.7% and D3 ag -27.4.
